Our source for the Potency, outcome and PLD induction values is PubChem BioAssay (Tox21).

A short description of assay [1]: A CellTox Green Cytotoxicity Assay to monitor cytotoxicity in HepG2 cells - 0 hour (AID 1224882). Also: nearly all actives have a fitted effect of over 35% in size. Also: potency is read from the fitted curve at half-maximal effect. The gist of the method: (§1)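 HepG2 cells, 600/well, preincubated 5 h with CellTox Green dye, then exposed to Tox21 compounds in DMSO at 37 C for up to 40 h. Dead-cell DNA fluorescence read at the indicated time point.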
Assay [2] is described as follows: A CellTox Green Cytotoxicity Assay to monitor cytotoxicity in HepG2 cells - 32 hour (AID 1224883). Also: nearly all actives have a fitted effect of over 50% in size. Also: potency is read from the fitted curve at half-maximal effect. The method in brief: as §1
Assay [3] in a line: A CellTox Green Cytotoxicity Assay to monitor cytotoxicity in HEK293 cells - 8 hour (AID 1224884). Also: nearly all actives have a fitted effect of over 35% in size. Also: potency is read from the fitted curve at half-maximal effect. The gist of the method:
(§2)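 HEK293 cells, 600/well, were preincubated 5 hours and then exposed to compounds at 37 C for up to 40 hours. A cell-impermeant cyanine dye staining dead-cell DNA was read by fluorescence at 0, 8, 16, 24, 32 and 40 h time points.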

Assay [4] in a line: qHTS RealTime-Glo MT Cell Viability Assay in HepG2 cells - 16 hour (AID 1224885). Also: nearly all actives have a fitted effect of over 50% in size. Also: potency is read from the fitted curve at half-maximal effect. The method in brief:
(§3)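 qHTS, HepG2, 600 cells/well, RealTime-Glo (NanoLuc + prosubstrate) added with cells; 5 h preincubation; DMSO compound addition; 37 C; luminescence at 0/8/16/24/32/40 h.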
Background: In qHTS, concentration-response curves come from the screen itself.

The nature of assay [5]: qHTS RealTime-Glo MT Cell Viability Assay in HEK293 cells - 24 hour (AID 1224886). Also: nearly all actives have a fitted effect of over 50% in size. Also: potency is read from the fitted curve at half-maximal effect. The gist of the method:
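Assay medium contained NanoLuc luciferase plus cell-permeant prosubstrate, added with HEK293 cells at 600 cells/well. After 5 h at 37 C/5% CO2 compounds were added; plates stayed at 37 C for 40 h with serial luminescence reads.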

Assay [6] in a line: qHTS RealTime-Glo MT Cell Viability Assay in HEK293 cells - 8 hour (AID 1224887). Also: top concentration of the series differs between compounds; nearly all actives have a fitted effect of over 50% in size. The method in brief:
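600 cells/well were plated with the nonlytic NanoLuc/prosubstrate reagent, pre-incubated 5 h, then given 23 nL of compound in DMSO. Incubation at 37 C for 40 h, with luminescence from viable-cell-reduced substrate read repeatedly from 0 h.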

A short description of assay [7]: A CellTox Green Cytotoxicity Assay to monitor cytotoxicity in HEK293 cells - 16 hour (AID 1224888). Also: nearly all actives have a fitted effect of over 35% in size. Also: potency is read from the fitted curve at half-maximal effect. The gist of the method: as §2
Assay [8] is described as follows: qHTS RealTime-Glo MT Cell Viability Assay in HepG2 cells - 0 hour (AID 1224889). Also: nearly all actives have a fitted effect of over 50% in size. Also: potency is read from the fitted curve at half-maximal effect. The method in brief: as §3
Assay [9] is described as follows: A CellTox Green Cytotoxicity Assay to monitor cytotoxicity in HepG2 cells - 8 hour (AID 1224890). Also: nearly all actives have a fitted effect of over 45% in size. Also: potency is read from the fitted curve at half-maximal effect. The gist of the method: as §1
Assay [10] in a line: qHTS assay to identify small molecule antagonists of the estrogen receptor alpha (ER-alpha) signaling pathway using the BG1 cell line in the presence of 0.1 nM 17-beta-estradiol - cell viability counter screen (AID 1259241). Also: nearly all actives have a fitted effect of over 40% in size. Also: potency is read from the fitted curve at half-maximal effect. The method in brief: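 VM7Luc4E2 cells (endogenous ER-alpha, 4×ERE-luciferase), hormone-starved 5 days in charcoal-stripped FBS, were treated with compounds plus 0.1 nM 17beta-estradiol for 22 hr at 37C; viability read in same wells as CellTiter-Fluor live-cell protease fluorescence.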

A short description of assay [11]: qHTS assay to identify small molecule antagonists of the androgen receptor (AR) signaling pathway using the MDA cell line in the presence of 0.5 nM R1881 - cell viability counter screen (AID 1259242). Also: nearly all actives have a fitted effect of over 45% in size. Also: potency is read from the fitted curve at half-maximal effect. The method in brief: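 MDA-kb2 cells (MMTV-luciferase, AR/GR responsive) were treated with compounds plus 0.5 nM R1881 (final) for 16 hr at 37C, 0% CO2. Viability was then read in the same wells as live-cell protease fluorescence (CellTiter-Fluor, 30 min).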

A short description of assay [12]: qHTS assay to identify small molecule phospholipidosis (PLD) inducers (AID 1259344; active = well fitted curve in the direction sought with a large enough effect; an effect the other way counts as inactive or inconclusive). The gist of the method:
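Quantitative HTS in HepG2: compound plus LipidTOX Red dye for 24 h, paraformaldehyde fixation with Hoechst 33342, widefield high-content imaging; amiodarone as positive and DMSO as negative control.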

Assay [13] in a line: qHTS assay to identify small molecule HDAC inhibitors (AID 1259364). Also: top concentration of the series differs between compounds; nearly all actives have a fitted effect of over 45% in size. The method in brief:
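Wild-type HCT-116 cells, plated overnight at 37 C, exposed to compounds 2 hr at 37 C; luminogenic HDAC-Glo substrate then added 30 min at room temperature. Luminescence reports relative endogenous class I/II HDAC activity.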

A short description of assay [14]: qHTS assay to identify small molecule HDAC inhibitors - cell viability counter screen (AID 1259365). The method in brief:
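Wild-type HCT-116 cells were seeded at 1,500 per well, incubated overnight at 37 C, then exposed to compounds in DMSO for 2hr. Viability was read by CellTiter-Glo luminescence after 30min at room temperature.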

A short description of assay [15]: qHTS assay to identify small molecule agonists of the sonic hedgehog signaling (Shh) pathway - cell viability counter screen (AID 1259366). Also: nearly all actives have a fitted effect of over 50% in size. Also: potency is read from the fitted curve at half-maximal effect. The method in brief:
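NIH/3T3-derived 3T3 Gli1-Luc cells (stable Gli1-responsive firefly luciferase reporter) were seeded, rested 4 hr at 37 C/5% CO2, then exposed to compounds in DMSO for 24 hr; viability was read by CellTiter-Fluor fluorescence in the same wells.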

Assay [16] is described as follows: qHTS assay to identify small molecule antagonists of the sonic hedgehog signaling (Shh) pathway - cell viability counter screen (AID 1259367). Also: nearly all actives have a fitted effect of over 55% in size. Also: potency is read from the fitted curve at half-maximal effect. The method in brief:
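Seed 3T3 Gli1-Luc cells at 2,000 per well; incubate 4 hr; add compound in DMSO, then conditioned medium; incubate at 37C with 5% CO2; add CellTiter-Fluor after 23 hr; read fluorescence 1 hr later.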

The nature of assay [17]: qHTS assay to identify small molecule agonists of the sonic hedgehog signaling (Shh) pathway (AID 1259368; calls by dose curve; also: series mostly up to about 92 µM; nearly all actives have a fitted effect of over 15% in size). The method in brief:
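NIH/3T3-derived 3T3Gli1-Luc cells with stably integrated Gli1-driven firefly luciferase, 2,000 cells/well, compounds added after 4 hr. Incubated 24 hr at 37C, 5% CO2; luminescence read after 30 min with luciferase reagent at room temperature.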

A short description of assay [18]: qHTS assay to identify small molecule antagonists of the sonic hedgehog signaling (Shh) pathway (AID 1259369; calls by dose curve; also: nearly all actives have a fitted effect of over 45% in size; also: potency is read from the fitted curve at half-maximal effect). The gist of the method:
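NIH/3T3-derived Gli1-Luc reporter cells plated 4 h, dosed with compound, then stimulated with conditioned medium for 24 h at 37 C. Firefly luciferase luminescence read after 30 min with detection reagent at room temperature.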

For assay [19], the target named is Estrogen receptor (Homo sapiens) (UniProt P03372). The assay is described as follows: qHTS assay to identify small molecule antagonists of the estrogen receptor alpha (ER-alpha) signaling pathway using the BG1 cell line in the presence of 0.1 nM 17-beta-estradiol (AID 1259244). Also: nearly all actives have a fitted effect of over 50% in size. The method in brief:
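VM7Luc4E2 cells (endogenous full-length ER-alpha, 4×ERE-luciferase), kept 5 days in phenol red-free, charcoal-stripped FBS medium; 4,000 cells/well. Compounds added with 0.1 nM (final) 17beta-estradiol, 22 hr at 37C; luminescence read with ONE-Glo after 30 min.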

“And” between values parts separate entries of the source, which are not always exact repeats. Identical values can stand only once. Results filed as inconclusive are left out. Where a structure was tested more than once in an assay, its records may differ in their call. The source made the active and inactive calls. Unless noted, calls follow the shape of the dose curve; as a rule, active = well fitted curve in the direction sought with a large enough effect in the repeat runs; inconclusive = weak or mixed curves; inactive = no such curve, though single readings can be large; an effect the other way counts as inactive or inconclusive.
% is scaled to controls: 0 for no effect and ±100 for the full control effect.

Estrogen receptor (Homo sapiens), sequence (P03372 whole entry, looked up): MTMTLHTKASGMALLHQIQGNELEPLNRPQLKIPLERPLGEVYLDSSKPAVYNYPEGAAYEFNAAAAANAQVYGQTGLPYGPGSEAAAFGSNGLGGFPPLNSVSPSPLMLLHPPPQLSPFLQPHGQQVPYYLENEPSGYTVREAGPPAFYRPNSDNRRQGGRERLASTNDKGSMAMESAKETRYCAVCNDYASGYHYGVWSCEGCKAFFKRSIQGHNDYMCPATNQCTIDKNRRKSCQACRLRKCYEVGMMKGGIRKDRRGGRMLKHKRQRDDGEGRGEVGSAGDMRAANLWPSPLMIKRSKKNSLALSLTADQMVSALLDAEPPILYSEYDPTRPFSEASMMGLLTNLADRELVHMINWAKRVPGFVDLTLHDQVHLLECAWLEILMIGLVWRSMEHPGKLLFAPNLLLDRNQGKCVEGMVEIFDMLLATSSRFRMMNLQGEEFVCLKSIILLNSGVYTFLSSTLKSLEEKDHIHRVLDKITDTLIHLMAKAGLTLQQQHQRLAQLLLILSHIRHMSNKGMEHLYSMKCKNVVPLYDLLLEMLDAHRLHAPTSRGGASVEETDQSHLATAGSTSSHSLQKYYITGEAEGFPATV

On to `CN(C)C(=S)SC(=S)N(C)C`, for which the Potency result in assay [1], in assay [3], in [6], in assay [7], in assay [8] and in [9] was “inactive” throughout. Moreover, the Potency entry in assay [12], in assay [13] and in [14] was “inactive” in each case. The Potency in assay [2] was 2.52 µM (active) and 1.95 µM (active) and 2.68 µM (active); in assay [4], 2750 nM (active); in assay [5], 2.24 µM (active) and 2.19 µM (active) and 6.74 µM (active); in assay [10], 2.5 µM (active) and 5.45 µM (active) and 3.76 µM (active); in assay [11], 2.5 µM (active) and 1.72 µM (active) and 3.35 µM (active); in [15], 3.14 µM (active) and 545 nM (active) and 2.11 µM (active). The Potency was 789 nM (active) and 217 nM (active) and 6.68 µM (active) in assay [16]; 280 nM (active) and 109 nM (active) and 2.66 µM (active) in [18]. Moreover, the outcome in assay [17] was inactive.
Consider `Cc1cc(=O)oc2cc(O)ccc12`, for which the Potency entry in [1], in assay [2], in [3], in [4], in [5] and in assay [6] was “inactive” each time. The Potency entry in assay [7], in assay [8], in assay [9], in assay [10], in [11] and in assay [19] was “inactive” throughout. Also, the Potency result in assay [12], in assay [13], in [14] and in assay [16] was “inactive” each time. In addition, the compound was classed as inactive in assay [17]. Moreover, in assay [18], the Potency is 15.4 µM (active) and 17.2 µM (active) and inactive.
In the case of `O=C1OC2(c3ccccc31)c1cc(Br)c(O)c(Br)c1Oc1c2cc(Br)c(O)c1Br`, the Potency was 9.92 µM (active) and 11.3 µM (active) and 23.9 µM (active) in [1]; 5.58 µM (active) and 14.2 µM (active) and 23.9 µM (active) in [2]; 5.58 µM (active) and 12.7 µM (active) and 19 µM (active) in assay [3]; 4.43 µM (active) and 7.11 µM (active) and 19 µM (active) in [7]; 9.92 µM (active) and 20 µM (active) in assay [8]; 5.58 µM (active) and 14.2 µM (active) and 21.3 µM (active) in assay [9]. In addition, the Potency in [10] was 7.81 µM (active) and 22.3 µM (active) and 11.9 µM (active); in assay [11] it was 4.93 µM (active) and 25 µM (active) and 10.6 µM (active). Besides, the Potency entry in assay [4], in assay [5], in [6], in assay [19], in [12] and in [13] was “inactive” each time. Besides, the Potency entry in [14], in [15], in [16] and in [18] was “inactive” each time. Also, in assay [17], the result was inactive.
Consider `CN1[C@@H]2CC(OC(=O)[C@H](CO)c3ccccc3)C[C@H]1[C@@H]1O[C@@H]12` (some centres not stated), for which the Potency entry in [1], in assay [2], in assay [3], in [4], in [5] and in assay [6] was “inactive” each time. Moreover, the Potency entry in assay [7], in assay [8], in assay [9], in [10], in [11] and in [19] was “inactive” throughout. Besides, the Potency result in [12], in assay [13], in assay [14], in assay [15], in assay [16] and in assay [18] was “inactive” throughout. For the same compound, in assay [17], the call was inactive.
Take `Oc1ccccc1`: the Potency result in assay [1], in assay [2], in [3], in assay [4], in assay [5] and in assay [6] was “inactive” each time. Moreover, the Potency result in [7], in assay [8], in assay [9], in [10], in assay [11] and in [13] was “inactive” each time. Besides, the Potency result in assay [14], in assay [15], in assay [16] and in assay [18] was “inactive” in each case. Besides, in [12], the PLD induction was 0.811% [at 7.66 µM] (inactive). Besides, in assay [17], the call was inactive.
